Measurements as given in PubChem BioAssay AID652099 (National Center for Advancing Translational Sciences (NCATS), 2013).
The source made the active and inactive calls.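 Rule for the calls: active = Gaucher patient macrophages show a phagocytic index close to or matching that of healthy macrophages; inactive = the rest.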

Assay: Extended Characterization of Activators of N370S glucocerebrosidase as a Potential Chaperone Treatment of Gaucher Disease: Phagocytosis Index
Conditions: Gaucher iPSC macrophages, phagocytosis of fluorescent E. coli particles
Description: Glucocerebrosidase (GCase) catalyzes the hydrolysis of beta-glucocerebroside (GC) to glucose and ceramide in lysosomes. Mutations in the glucocerebrosidase gene result in Gaucher disease, an autosomal recessive lysosomal storage disorder. Many of the mutations encountered in patients with Gaucher disease are missense alterations that may cause misfolding, decreased stability and/or mistrafficking of this lysosomal protein. […] These inhibitors include iminosugar analogs and other inhibitors that were discovered as part of previous work. However, the enhancement of enzyme activity by the chaperone action of an enzyme inhibitor must be balanced against the direct inhibition of the enzyme. […] In this extended characterization of our probe, we have further characterized the activity of probes in relevant models of Gaucher disease. This assay examine phagocytosis in patient-derived macrophages following compound incubation. NIH Chemical Genomics Center [NCGC] NIH Molecular Libraries Probe Production Centers Network [MLPCN] MLPCN Grant: MH086442 Assay Submitter (PI): Ellen Sidransky, NHGRI
HMacs and iMacs, plated in black 96-well clear bottom plates, were treated, washed and incubated for 2 hrs with 100 µl of fluorescein-labeled E. coli BioParticles (Vybrant Phagocytosis Assay, Invitrogen).

| SMILES | outcome |
| --- | --- |
| C#Cc1ccc(NC(=O)c2cnn3c(C)cc(C)nc23)cc1 | active; similar to control |
